From PubChem BioAssay (NCI)
About 83,000 compounds went through this panel and 20% of them were active in at least one assay; those are over-represented in the sample as a whole.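 Interpretation: 100, growth as untreated; towards 0, rising growth inhibition; 0, no net growth; 0 to -100, cell death. Compounds scoring below 10 were considered active.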 The source made the active and inactive calls.

Experiments:
Assay in all cases: NCI-60 one-dose screen, 48 h (100 = growth as untreated, 0 = no growth, -100 = all killed)
Conditions in all cases: 10 µM unless noted
HCT-15 colon = system: HCT-15 colon
HT29 colon = system: HT29 colon
SNB-75 CNS = system: SNB-75 CNS
SNB-19 CNS = system: SNB-19 CNS
U251 CNS = system: U251 CNS
PC-3 prostate = system: PC-3 prostate
SK-MEL-5 melanoma = system: SK-MEL-5 melanoma
UACC-62 melanoma = system: UACC-62 melanoma
SK-MEL-28 melanoma = system: SK-MEL-28 melanoma
SK-MEL-2 melanoma = system: SK-MEL-2 melanoma
SN12C renal = system: SN12C renal
UO-31 renal = system: UO-31 renal
TK-10 renal = system: TK-10 renal
ACHN renal = system: ACHN renal
CAKI-1 renal = system: CAKI-1 renal
A498 renal = system: A498 renal
CCRF-CEM leukemia = system: CCRF-CEM leukemia
MOLT-4 leukemia = system: MOLT-4 leukemia
LOX IMVI melanoma = system: LOX IMVI melanoma
EKVX NSCLC = system: EKVX NSCLC

Measured: growth

COc1cc(-c2cnc3nonc3n2)c(OC)c2c1OCO2
inactive: HCT-15 colon 87.5% | HT29 colon 104% | SNB-75 CNS 95.7% | SNB-19 CNS 108% | U251 CNS 93.5% | PC-3 prostate 76.2% | SK-MEL-5 melanoma 96.2% | UACC-62 melanoma 106% | SK-MEL-28 melanoma 111% | SK-MEL-2 melanoma 98.1% | SN12C renal 100% | UO-31 renal 85.5% | TK-10 renal 107% | ACHN renal 91.6% | CAKI-1 renal 99.1% | A498 renal 88.3% | CCRF-CEM leukemia 85.3% | MOLT-4 leukemia 83.9%

COc1ncc(-c2ccc3ncnc(Nc4cccc(Cl)c4)c3c2)cc1NS(C)(=O)=O
inactive: HCT-15 colon 30.8% | HT29 colon 22.3% | SNB-19 CNS 37.6% | U251 CNS 46.8% | PC-3 prostate 25.9% | SK-MEL-5 melanoma 23.3% | UACC-62 melanoma 19.1% | LOX IMVI melanoma 35.3% | SK-MEL-2 melanoma 32% | EKVX NSCLC 12.1% | SN12C renal 29.1% | CAKI-1 renal 14.9% | CCRF-CEM leukemia 32.5%
active: SNB-75 CNS 9.09% | UO-31 renal 8.8% | TK-10 renal -11.1% | A498 renal 0.974% | MOLT-4 leukemia -6.32%

O=S(=O)(NCCCNc1cc(-c2cn(-c3ccccc3)nc2-c2ccccc2)ccn1)c1ccc(C(F)(F)F)cc1
inactive: HCT-15 colon 41% | HT29 colon 20.5% | SNB-75 CNS 58.6% | SNB-19 CNS 66.9% | U251 CNS 44.4% | PC-3 prostate 17.6% | SK-MEL-5 melanoma 36.8% | UACC-62 melanoma 69.8% | LOX IMVI melanoma 54% | SK-MEL-2 melanoma 79% | EKVX NSCLC 46.4% | SN12C renal 63% | UO-31 renal 40.4% | TK-10 renal 72.3% | CAKI-1 renal 52.4% | A498 renal 70.6% | CCRF-CEM leukemia 50.2% | MOLT-4 leukemia 29.4%

O=C1CC(c2nc3ccccc3[nH]2)CN1C1CCCCC1 (centres undefined)
inactive: HCT-15 colon 105% | HT29 colon 102% | SNB-75 CNS 90.1% | SNB-19 CNS 110% | U251 CNS 99.7% | PC-3 prostate 93.3% | SK-MEL-5 melanoma 101% | UACC-62 melanoma 104% | LOX IMVI melanoma 93.9% | SK-MEL-28 melanoma 112% | SN12C renal 108% | UO-31 renal 78.4% | TK-10 renal 99.6% | ACHN renal 106% | CAKI-1 renal 94.2% | A498 renal 79.7% | CCRF-CEM leukemia 111% | MOLT-4 leukemia 102%

Cn1cc(-c2ccc(-c3cn(C)c4ncccc34)[nH]2)c2cccnc21
active: U251 CNS -44.1% | PC-3 prostate -29.9% | SK-MEL-5 melanoma 9.47% | UACC-62 melanoma -4.05% | UO-31 renal -81.3% | TK-10 renal -30% | ACHN renal 4.29%
inactive: HCT-15 colon 50.4% | HT29 colon 97.6% | SNB-75 CNS 59.7% | SNB-19 CNS 76% | LOX IMVI melanoma 21.8% | SK-MEL-28 melanoma 84.8% | SN12C renal 75.6% | CAKI-1 renal 54.6% | CCRF-CEM leukemia 28.3%

CC1=C(NCCN2CCCC2)C(=O)c2c(OCc3cccc(Cl)c3)cccc2C1=O
active: SK-MEL-28 melanoma -8.01%
inactive: HCT-15 colon 57.1% | HT29 colon 26.1% | SNB-75 CNS 75.1% | SNB-19 CNS 99.4% | U251 CNS 61.7% | PC-3 prostate 69.9% | SK-MEL-5 melanoma 67.1% | UACC-62 melanoma 93.7% | LOX IMVI melanoma 36.1% | SN12C renal 75.2% | UO-31 renal 52.7% | TK-10 renal 74.1% | ACHN renal 89.1% | A498 renal 47.4% | CCRF-CEM leukemia 54.9% | MOLT-4 leukemia 51.5%

CSc1nc(NCCCNc2ccnc3cc(Cl)ccc23)cc(-c2ccccc2)n1
inactive: HCT-15 colon 46.2% | SNB-75 CNS 56.9% | SNB-19 CNS 91.9% | U251 CNS 53.3% | PC-3 prostate 59.9% | SK-MEL-5 melanoma 52.6% | UACC-62 melanoma 91% | LOX IMVI melanoma 31.2% | SN12C renal 79.5% | UO-31 renal 42.3% | TK-10 renal 75.7% | ACHN renal 92.2% | CAKI-1 renal 54.1% | CCRF-CEM leukemia 47%
active: HT29 colon 9.09% | SK-MEL-28 melanoma -52.2%

N#CC1=C(N)Oc2c(ccc3ccccc23)C1c1cccs1 (centres undefined)
active: HT29 colon 5.33% | SNB-75 CNS 4.67% | SK-MEL-5 melanoma -35.9% | A498 renal -5.58% | CCRF-CEM leukemia 5.17% | MOLT-4 leukemia 1.98%
inactive: HCT-15 colon 13.5% | SNB-19 CNS 49.7% | U251 CNS 13.3% | PC-3 prostate 22.5% | UACC-62 melanoma 29.3% | SK-MEL-28 melanoma 41.1% | SK-MEL-2 melanoma 52.5% | SN12C renal 26.5% | UO-31 renal 46.5% | TK-10 renal 77.6% | ACHN renal 35.2% | CAKI-1 renal 48.9%

COc1cc(C2CC(=O)Nc3c2c(C)nn3-c2nc3ccccc3[nH]2)cc(OC)c1OC (centres undefined)
inactive: HCT-15 colon 101% | HT29 colon 109% | SNB-75 CNS 86.9% | SNB-19 CNS 93.4% | U251 CNS 102% | PC-3 prostate 75.2% | SK-MEL-5 melanoma 99.7% | UACC-62 melanoma 97.2% | SK-MEL-28 melanoma 103% | SK-MEL-2 melanoma 106% | SN12C renal 91.3% | UO-31 renal 96.8% | TK-10 renal 109% | ACHN renal 102% | CAKI-1 renal 114% | A498 renal 78.2% | CCRF-CEM leukemia 32%
active: MOLT-4 leukemia -42.5%

Cn1cc(-c2csc(-c3cn(C)c4ncccc34)n2)c2ccccc21
inactive: HCT-15 colon 26.5% | SNB-19 CNS 42.4% | U251 CNS 25.1% | PC-3 prostate 35.7% | SK-MEL-5 melanoma 32.6% | UACC-62 melanoma 47% | LOX IMVI melanoma 36.8% | SK-MEL-28 melanoma 61.4% | SN12C renal 56.4% | UO-31 renal 51.2% | TK-10 renal 50.3% | ACHN renal 57.4% | CAKI-1 renal 35.1% | CCRF-CEM leukemia 10.1% | MOLT-4 leukemia 14.6%
active: HT29 colon 6.11% | SNB-75 CNS -4.48% | A498 renal -0.625%

COc1ccc2nc3cc(Cl)ccc3c(N3CCN(c4nccc(NCc5ccccc5)n4)CC3)c2c1
inactive: HCT-15 colon 47.5% | HT29 colon 52.7% | SNB-75 CNS 69.2% | SNB-19 CNS 96% | U251 CNS 69% | PC-3 prostate 78.7% | SK-MEL-5 melanoma 84% | UACC-62 melanoma 85.2% | LOX IMVI melanoma 31.3% | SK-MEL-28 melanoma 80.7% | SN12C renal 76% | UO-31 renal 45.9% | TK-10 renal 62.6% | ACHN renal 68.5% | CAKI-1 renal 62.2% | A498 renal 28.8%
active: CCRF-CEM leukemia 0.798% | MOLT-4 leukemia 5.21%

COc1cc(C2C(C(=O)c3cccs3)=C(O)C(=O)N2CCN2CCOCC2)cc(OC)c1OC (centres undefined)
inactive: HCT-15 colon 102% | HT29 colon 103% | SNB-75 CNS 91.6% | SNB-19 CNS 103% | U251 CNS 94.7% | PC-3 prostate 95.4% | SK-MEL-5 melanoma 96.1% | UACC-62 melanoma 106% | SK-MEL-28 melanoma 104% | SK-MEL-2 melanoma 102% | SN12C renal 104% | UO-31 renal 97.3% | TK-10 renal 99.2% | ACHN renal 102% | CAKI-1 renal 101% | A498 renal 84.8% | CCRF-CEM leukemia 120% | MOLT-4 leukemia 129%

CC1=C(NCCN2CCCC2)C(=O)c2c(OCc3ccc(C(F)(F)F)cc3)cccc2C1=O
inactive: HCT-15 colon 70.9% | HT29 colon 42.4% | SNB-75 CNS 82.1% | SNB-19 CNS 95.3% | U251 CNS 69.9% | PC-3 prostate 47.4% | SK-MEL-5 melanoma 85.2% | UACC-62 melanoma 99.9% | LOX IMVI melanoma 68.4% | SK-MEL-28 melanoma 54.6% | SN12C renal 86.1% | UO-31 renal 62.1% | TK-10 renal 91.8% | ACHN renal 92.6% | CAKI-1 renal 59.9% | MOLT-4 leukemia 12.2%
active: CCRF-CEM leukemia 1.19%

COC(=O)C12C3C(=O)N(c4ccc(OC)cc4)C(=O)C3C(c3cn(-c4ccccc4)nc3C)N1[C@H](c1cn(-c3ccccc3)nc1C)[C@@H]1C(=O)N(c3ccc(OC)cc3)C(=O)[C@@H]12 (some centres undefined)
inactive: HCT-15 colon 101% | HT29 colon 103% | SNB-75 CNS 89.9% | SNB-19 CNS 91.1% | U251 CNS 93.9% | PC-3 prostate 87% | SK-MEL-5 melanoma 99.7% | UACC-62 melanoma 96.8% | SK-MEL-28 melanoma 105% | SK-MEL-2 melanoma 107% | SN12C renal 104% | UO-31 renal 97.1% | TK-10 renal 96.5% | ACHN renal 101% | CAKI-1 renal 91.7% | A498 renal 89.4% | CCRF-CEM leukemia 104% | MOLT-4 leukemia 81.8%

COc1ccc2nc3cc(Cl)ccc3c(N3CCN(c4nccc(Nc5ccccc5)n4)CC3)c2c1
inactive: HCT-15 colon 33.8% | HT29 colon 54% | SNB-75 CNS 52.8% | SNB-19 CNS 85.2% | U251 CNS 58.5% | PC-3 prostate 55.9% | SK-MEL-5 melanoma 80.4% | UACC-62 melanoma 78.9% | LOX IMVI melanoma 44.3% | SK-MEL-28 melanoma 83.5% | SN12C renal 62% | UO-31 renal 43.7% | TK-10 renal 65.6% | ACHN renal 52.1% | CAKI-1 renal 51.2% | A498 renal 16.6%
active: CCRF-CEM leukemia 7.71% | MOLT-4 leukemia 5.37%

COc1ccc(C(=O)c2sc3nc4c(cc3c2N)CCCC4)cc1OC
inactive: HCT-15 colon 31.2% | HT29 colon 19% | SNB-75 CNS 49.3% | SNB-19 CNS 71.3% | U251 CNS 39.9% | PC-3 prostate 50.8% | UACC-62 melanoma 36.2% | SK-MEL-28 melanoma 47.3% | SK-MEL-2 melanoma 25.3% | UO-31 renal 55.7% | TK-10 renal 83% | ACHN renal 63% | CAKI-1 renal 57.9% | A498 renal 34.9% | CCRF-CEM leukemia 28.9%
active: SK-MEL-5 melanoma -11.4% | MOLT-4 leukemia 6.5%

COc1cc(-c2c3sc(=O)[nH]c3nc3c2c(=O)[nH]n3C(C)C)cc2c1OCO2
inactive: HCT-15 colon 101% | HT29 colon 103% | SNB-75 CNS 85.2% | SNB-19 CNS 107% | U251 CNS 103% | PC-3 prostate 117% | SK-MEL-5 melanoma 96.9% | UACC-62 melanoma 105% | SK-MEL-28 melanoma 99.2% | SK-MEL-2 melanoma 101% | SN12C renal 99.4% | UO-31 renal 96.8% | TK-10 renal 114% | ACHN renal 95.8% | CAKI-1 renal 88.8% | A498 renal 67.1% | CCRF-CEM leukemia 125% | MOLT-4 leukemia 104%
